# Records with an inconclusive call do not appear. Entries that show only a call come without a potency. Active and inactive are the calls of the source. Calls follow the shape of the dose curve; as a rule, active = well fitted cell-killing curve with a large enough effect in the repeat runs; inconclusive = weak or mixed curves, or effect the other way; inactive = flat fitted curve, though single readings scatter.
# Experiment: qHTS assay to identify small molecule antagonists of the constitutive androstane receptor (CAR) signaling pathway - cell viability counter screen (AID 1224837); also: nearly all actives have a fitted effect of over 45% in size
# Details: HepG2-CYP2B6-hCAR viability, CellTiter-Fluor, 23 h, co-treated with 50 nM CITCO; series mostly up to 92.4 µM
# Text: National Center for Advancing Translational Sciences [NCATS]
# NIH Chemical Genomics Center [NCGC]
# U.S. Environmental Protection Agency [EPA]
# National Institutes of Environmental Health Sciences [NIEHS]
# National Toxicology Program [NTP]
# U.S. Food and Drug Administration [FDA]
# The constitutive androstane receptor (CAR) is a nuclear receptor which regulates multiple drug metabolizing enzymes (DMEs) and transporters. Activating CAR will generally increase the transcription and subsequent translation of CYP2B6 and CYP3A4. These two DMEs represent about 50% of the drug metabolizing potential in the body. When CAR is deactivated, the metabolizing potential in the body will decrease, subsequently increasing the toxicity in the body or lowering the therapeutic potential of a pro-drug. Recently, there have also been studies performed indicating CARs role in energy metabolism and cancer therapy. Therefore, inhibiting CARs activity could have a potential effect on diabetes and cancer. Identifying environmental toxins and compounds which modulate CAR, through the use of the Tox21 10K compound collection, will be an important step in determining the toxicity and potential therapeutic effects these factors will have on the human body. To differentiate true CAR antagonists from cytotoxic substances, the assay is multiplexed with a cell viability assay.
# Tox21 Assay Protocol Summary:
# A double-stable (hCAR and CYP2B6-2.2kb) transfected cell line, derived from human hepatoma (HepG2) cells, was utilized for the duration of the quantitative high-throughput screens. The HepG2-CYP2B6-hCAR cells were dispensed at 2500 cells/4 uL/well in 1536-well white solid bottom plates using a Multidrop Combi. After the assay plates were incubated at 37 C/5% CO2 for 4 hrs, 23 nL of compounds at 15 concentrations (from 5-48 columns) or positive control (from 1 to 4 columns) were transferred to the assay plates using a Pintool station. One uL of CITCO (final concentration = 50 nM) was added, using a Flying Reagent Dispenser, inside each well. After a 23 hr incubation period at 37 C/5% CO2, 1 uL of CellTiter-Fluor reagent was added into each well of the assay plates using a Flying Reagent Dispenser. The fluorescence intensity in the plates was then measured using a ViewLux plate reader.
# Potency is read from the fitted curve at half-maximal effect.
SMILES,Potency,"activity change, negative = cytotoxicity"
Oc1ccc(-c2ccccc2)c(Cl)c1,inactive,
CN(Cc1cc(Br)cc(Br)c1N)C1CCCCC1,inactive,
O=C(O)Cc1ccc(OCCNC[C@H](O)c2ccccc2)cc1,inactive,
CCN(CC)CCOC(=O)C1(C2CCCCC2)CCCCC1,inactive,
c1cc[nH]c1,inactive,
CC(C)(C)C1=CC(=O)C=C(C(C)(C)C)C1=O,inactive,
CN(C)CCN1CCOCC1,inactive,
CCC(=O)CC(C)CC (stereo not given),,5.84% [at 0.349 µM] (inactive)
CCCCCCCC(C)=O,inactive,
CC(=O)c1ccccc1N,inactive,
CC[N+](CC)(CC)Cc1ccccc1,inactive,
CCOC(OCC)C(=O)c1ccccc1,inactive,
O=C1NCCN1CCN1CCC(c2cn(-c3ccc(F)cc3)c3ccc(Cl)cc23)CC1,11.9 µM (active),
CCCC(=O)OCC(COC(=O)CCC)OC(=O)CCC,inactive,
O=C(O)CCn1c2c(c3ccccc31)C[C@H](NS(=O)(=O)c1ccc(F)cc1)CC2,inactive,
CCO[Si](C)(C)OCC,inactive,
C=CC(=O)OCCN(CC)CC,inactive,
C=C1C(C)(C)[C@@]2(Cl)C(Cl)[C@]1(Cl)C(Cl)(Cl)C2(Cl)Cl (stereo not given in full),inactive,
OCCCc1cccnc1,inactive,
NCCCC(O)(P(=O)(O)O)P(=O)(O)O,inactive,

SMILES,Potency,"activity change, negative = cytotoxicity"
CCCCNc1c(C(=O)OCC)c(C)nc2c1cnn2CC,inactive,
CCc1c(C(=O)O)c(=O)cnn1-c1ccc(Cl)cc1,inactive,
C/C=C/CO,inactive,
OCCC(O)CO (stereo not given),inactive,
CC(C)=CC1CC(C)CCO1 (stereo not given),inactive,
CCCCCCCC/C=C\CCCCCCCC(=O)NCc1ccc(O)c(OC)c1,inactive,
CC1=CCC(=O)O1,inactive,
C/C=C/c1ccc(OC)c(OC)c1,inactive,
CCC(=O)OCCc1ccccc1,inactive,
Nc1ncnc2c1ncn2[C@@H]1O[C@H](COP(=O)(O)O)[C@@H](O)[C@H]1O,inactive,
CCOCN(C(=O)CS(=O)(=O)O)c1c(C)cccc1CC,inactive,
O=Cc1ccc(F)cc1,inactive,
CC(=O)Oc1ccc(C2(c3ccc(OC(C)=O)cc3)Oc3ccccc3NC2=O)cc1,inactive,
CCO[Si](CCCSSSSCCC[Si](OCC)(OCC)OCC)(OCC)OCC,inactive,
C(=C/c1ccccc1)/c1ccccc1,inactive,
CC(=O)C=O,inactive,
COc1nccnc1CC(C)C,inactive,
CC(=O)Oc1ccc(C2(c3ccc(OC(C)=O)cc3)C(=O)Nc3ccccc32)cc1,inactive,
CC(C)(C)c1n[nH]c(=O)n(N)c1=O,inactive,
O=C(Oc1ccccc1)c1cccc(C(=O)Oc2ccccc2)c1,inactive,
